The source of these data is PubChem BioAssay (NCI).

Structures are written as SMILES. About 83,000 compounds went through this panel and 20% of them were active in at least one assay; those are over-represented in the sample as a whole.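 Note: values are percent growth. 100 is the growth of untreated cells, values between 100 and 0 indicate rising inhibition; between -100 and 0 indicates cell death.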 Unmarked numbers belong to inactive results. The source made the active and inactive calls. The calls were made as follows: active = growth percent below 10; inactive = the rest.

Test systems include NCI-H23 lung; NCI-H226 lung; NCI-H322M lung; HOP-62 NSCLC; NCI-H460 lung; HOP-92 NSCLC; NCI-H522 lung; A549/ATCC NSCLC; 786-0 renal; COLO 205 colon.
What all share (experiment): NCI-60 one-dose screen, 48 h (100 = growth as untreated, 0 = no growth, -100 = all killed)
What all share (details): 10 µM unless noted

As for `CC(=O)CC(c1ccccc1)c1c(C)[nH]c2ccccc12` (stereo not given), the growth in the assay on NCI-H23 lung was 81.9%; with NCI-H226 lung, 89.7%; in the assay with NCI-H322M lung, 100%; in the assay on HOP-62 NSCLC, 93.1%; in the assay with NCI-H460 lung, 106%; in the assay with HOP-92 NSCLC, 94.3%. For the same compound, the growth is 94.4% in the assay with NCI-H522 lung, 99.5% in the assay on A549/ATCC NSCLC, 104% in the assay on 786-0 renal and 107% in the assay on COLO 205 colon.
As for `CCN(CC)CCNc1nc2ccccc2c2c(=O)c3cc(Cl)ccc3sc12`, the growth was 79.7% with NCI-H23 lung; 91.7% with NCI-H226 lung; 87.5% in the assay with NCI-H322M lung; 76.7% in the assay on HOP-62 NSCLC; 8.93% (active) in the assay on NCI-H460 lung; 28.6% in the assay with HOP-92 NSCLC. For the same compound, the growth is 63.9% in the assay on NCI-H522 lung, 52.3% in the assay with A549/ATCC NSCLC, 74.5% in the assay with 786-0 renal and 64.2% with COLO 205 colon.
Consider `COc1ccc(S(=O)(=O)n2cc(C3OC(c4cc(OC)c(OC)c(OC)c4)=NN3C(C)=O)c3ccccc32)cc1OC` (stereo not given), for which the growth with NCI-H23 lung was 79.5%; in the assay with NCI-H226 lung, 93.2%; with NCI-H322M lung, 98%; in the assay on HOP-62 NSCLC, 78.1%; in the assay with NCI-H460 lung, 97.1%; in the assay with HOP-92 NSCLC, 63.9%. Also, the growth with NCI-H522 lung was 84%; in the assay with A549/ATCC NSCLC it was 98.3%; in the assay with 786-0 renal, 86.3%; with COLO 205 colon, 127%.
For the compound `CCOC(=O)Cn1c(=O)c2c(c3ccccc3n2C)n2nnc(-c3ccccc3)c12`, the growth with NCI-H23 lung is 102%; in the assay on NCI-H226 lung, 128%; in the assay on NCI-H322M lung, 115%; in the assay with HOP-62 NSCLC, 95.5%; in the assay on NCI-H460 lung it was 102%; with HOP-92 NSCLC, -15.2% (active). The growth with NCI-H522 lung is 92.6%; with A549/ATCC NSCLC, 106%; in the assay on 786-0 renal, 104%; in the assay on COLO 205 colon it was 114%.
On to `CC1Cc2c(ncn3c(-c4ccc(F)cc4)nnc23)N(C)c2ccccc21` (stereo not given), for which the growth is 73.4% in the assay with NCI-H23 lung; 33.2% in the assay with NCI-H226 lung; 2.19% (active) with NCI-H322M lung; 59.5% with HOP-62 NSCLC; 5% (active) with NCI-H460 lung; 35.9% with HOP-92 NSCLC. The growth in the assay on NCI-H522 lung is 63%; with A549/ATCC NSCLC, 16.3%; in the assay on 786-0 renal, 29.9%; with COLO 205 colon it was 43.6%.
In the case of `CN1CCN(c2ccc(-c3ccc4ncc(C#N)c(Nc5ccc(F)c(Cl)c5)c4c3)cc2)CC1`, the growth is 77.4% in the assay with NCI-H23 lung; 86.8% in the assay with NCI-H226 lung; 19.7% with NCI-H322M lung; 65.9% in the assay with HOP-62 NSCLC; 27% in the assay on NCI-H460 lung; 63.5% with HOP-92 NSCLC. For the same compound, the growth in the assay with NCI-H522 lung was 33.3%; with A549/ATCC NSCLC, 45.6%; with 786-0 renal it was 45.4%; with COLO 205 colon, 47.5%.
As to `O=CN(SSN(C=O)C1CCCCC1)C1CCCCC1`, the growth with NCI-H23 lung is 115%; in the assay with NCI-H226 lung, 91.9%; with NCI-H322M lung it was 110%; with HOP-62 NSCLC it was 95.4%; in the assay on NCI-H460 lung it was 125%; in the assay with HOP-92 NSCLC, 135%. Further, the growth is -25.1% (active) in the assay on NCI-H522 lung, 119% in the assay with A549/ATCC NSCLC, 105% with 786-0 renal and 113% in the assay with COLO 205 colon.
Turning to `NCCCNc1nc2ccccc2c2c(=O)c3cc(OC(F)(F)F)ccc3sc12`, the growth is 48.3% with NCI-H23 lung; 85.7% in the assay on NCI-H226 lung; 49.1% with NCI-H322M lung; 51.6% in the assay on HOP-62 NSCLC; -76.6% (active) in the assay with NCI-H460 lung; 17.3% in the assay on HOP-92 NSCLC. Besides, the growth in the assay on NCI-H522 lung was -14.4% (active); with A549/ATCC NSCLC it was -43.3% (active); in the assay on 786-0 renal, 57.5%; in the assay with COLO 205 colon, -52.7% (active).
Take `Cc1cccc2c3c(sc12)C(c1ccc(Cl)cc1)C(C#N)=C(N)O3` (stereo not given): the growth with NCI-H23 lung was 21.4%; with NCI-H226 lung it was 26.4%; in the assay on NCI-H322M lung it was 49.1%; in the assay with HOP-62 NSCLC it was 38.7%; in the assay with NCI-H460 lung, 9.2% (active); in the assay with HOP-92 NSCLC it was 89.7%. Moreover, the growth in the assay with NCI-H522 lung was 13.7%; in the assay on A549/ATCC NSCLC it was 30.1%; with 786-0 renal, 29%; in the assay on COLO 205 colon it was -21.2% (active).
For the compound `CCOC(=O)c1c(C)oc2ncnc(N3CCN(C(=O)COc4ccc(C(C)(C)C)cc4)CC3)c12`, the growth was 72.5% in the assay with NCI-H23 lung; 66.5% with NCI-H226 lung; 88.8% in the assay with NCI-H322M lung; 90.8% in the assay on HOP-62 NSCLC; 91.4% in the assay on NCI-H460 lung; 62.9% with HOP-92 NSCLC. Further, the growth in the assay with NCI-H522 lung was 77.9%; in the assay with A549/ATCC NSCLC, 86%; in the assay on 786-0 renal, 99.1%; in the assay with COLO 205 colon, 76.9%.
Consider `O=c1c2cc(F)cc(Cl)c2sc2c(NCCCNCCO)nc3ccccc3c12`, for which the growth with NCI-H23 lung was 89.9%; in the assay with NCI-H226 lung, 106%; in the assay on NCI-H322M lung it was 89.8%; in the assay on HOP-62 NSCLC, 90.1%; in the assay on NCI-H460 lung it was 10.3%; with HOP-92 NSCLC, 65.6%. The growth with NCI-H522 lung was 92.4%; in the assay on A549/ATCC NSCLC it was 83.7%; in the assay on 786-0 renal, 81.7%; in the assay on COLO 205 colon it was 73.5%.
With `NS(=O)(=O)c1ccc(N=Nc2ccc(-c3nn4cc(-c5ccccc5)nc4s3)cc2)cc1`, the growth with NCI-H23 lung was 97.1%; in the assay on NCI-H226 lung, 99.9%; with NCI-H322M lung, 103%; in the assay on HOP-62 NSCLC, 83%; in the assay on NCI-H460 lung, 113%; in the assay on HOP-92 NSCLC it was 105%. For the same compound, the growth was 89.9% with NCI-H522 lung, 96.9% in the assay on A549/ATCC NSCLC, 94.6% in the assay with 786-0 renal and 100% in the assay with COLO 205 colon.
With `O=c1c2cc(F)ccc2sc2c(NCCN3CCOCC3)nc3ccccc3c12`, the growth in the assay with NCI-H23 lung is 85.1%; in the assay on NCI-H226 lung it was 91.3%; with NCI-H322M lung it was 77.8%; in the assay with HOP-62 NSCLC, 80.9%; in the assay on NCI-H460 lung, 31.8%; with HOP-92 NSCLC it was 44.6%. Besides, the growth is 65.6% in the assay on NCI-H522 lung, 69.3% in the assay on A549/ATCC NSCLC, 59.2% in the assay with 786-0 renal and 53.2% with COLO 205 colon.
On to `CCOC(=O)C1=C(N)Oc2c(sc3c(C)cccc23)C1c1ccc(Cl)cc1` (stereo not given), for which the growth with NCI-H23 lung is 28.2%; with NCI-H226 lung, 32.9%; in the assay with NCI-H322M lung, 47.3%; in the assay with HOP-62 NSCLC, 31.8%; with NCI-H460 lung, 13.1%; with HOP-92 NSCLC, 85%. In addition, the growth is 23% in the assay on NCI-H522 lung, 46.2% in the assay with A549/ATCC NSCLC, 35.7% with 786-0 renal and 20.3% in the assay with COLO 205 colon.
